Experimental data: the supplement of paper PMC10849652
About 7,900 targets were measured; listed, in parts, are those with a hit and a random draw of the rest. About 0.6% of all pairs of compound and target were hits. A number with no mark means an inactive call.

How the values were obtained:
Assay in all cases: log2 fold change, soluble protein after heating vs DMSO (PISA); higher = thermal stabilisation; K562 cells, 10 uM, 30 min; active = over 0.2 and 3.5 SD of the protein, either way, in both replicates (recomputed)
[1] = compound: CN1CCN(CCOc2cc(OC3CCOCC3)c3c(Nc4c(Cl)ccc5c4OCO5)ncnc3c2)CC1 [saracatinib]
Method in brief: (§1)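 For each measurement, 10 μM compound was applied for 30 min to K562 cells at 2×10^6 cells/mL. Aliquots were heated for 3 min across 48°C-58°C, pooled, and extracted in PBS with 0.5% NP-40 at 4°C; the supernatant after 21,000xg for 90 min was soluble protein. This was quantified by TMTpro 16plex LC-MS/MS with channel sums equalised, and thermal stability was reported relative to control samples from duplicates, on a log2 fold-change scale.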

[2] = compound: CN1CCN(c2nc(C3=C(c4c[nH]c5ccccc45)C(=O)NC3=O)c3ccccc3n2)CC1 [sotrastaurin]
Method in brief: as §1

[3] = compound: CN1CC[C@H](c2c(O)cc(O)c3c(=O)cc(-c4ccccc4Cl)oc23)[C@H](O)C1 [alvocidib]
Method in brief: as §1

[4] = compound: CN1CCc2c(c3ccccc3n2Cc2ccc(C(=O)NO)cc2)C1 [Tubastatin A]
Method in brief: as §1

[5] = compound: CNC(=O)C1=CC=CC=C1NC2=NC(=NC=C2Cl)NC3=C(C=C(C=C3)N4CCOCC4)OC
Method in brief: as §1

[6] = compound: CNC(=O)c1ccc(Nc2ncc(C(F)(F)F)c(NCc3nccnc3N(C)S(C)(=O)=O)n2)cc1 [defactinib]
Method in brief: as §1

[7] = compound: CNCc1ccc(-c2[nH]c3cc(F)cc4c3c2CCNC4=O)cc1 [rucaparib]
Method in brief: as §1

[8] = compound: CNc1nc(-c2ccc3c(N)n[nH]c3c2)cc(N2C[C@@H](C(=O)NC3CCCCC3)CC[C@H]2C)n1
Method in brief: as §1

[9] = compound: COC(=O)N[C@@H](C)CNc1nccc(-c2cn(C(C)C)nc2-c2cc(Cl)cc(NS(C)(=O)=O)c2F)n1 [encorafenib]
Method in brief: as §1

[10] = compound: COC(=O)[C@H](CCSC)NC(=O)C1=C(C=C(C=C1)NC[C@H](CS)N)C2=CC=CC=C2
Method in brief: as §1

[11] = compound: COC1=CC=C(C=C1)CN2C=CC3=C2C=C(C=C3)C(=O)NO
Method in brief: as §1

[12] = compound: CON(C)C(=O)N1N=C(c2cc(F)ccc2F)S[C@@]1(CCCN)c1ccccc1 [filanesib]
Method in brief: as §1

[13] = compound: CO[C@H]1C[C@@H]2CC[C@@H](C)[C@@](O)(O2)C(=O)C(=O)N2CCCC[C@H]2C(=O)O[C@H]([C@H](C)C[C@@H]2CC[C@H](n3cnnn3)[C@H](OC)C2)CC(=O)[C@H](C)/C=C(\C)[C@@H](O)[C@@H](OC)C(=O)[C@H](C)C[C@H](C)/C=C/C=C/C=C/1C [zotarolimus]
Method in brief: as §1

[14] = compound: COc1cc(C(=O)O)ccc1NC(=O)[C@@H]1N[C@@H](CC(C)(C)C)[C@](C#N)(c2ccc(Cl)cc2F)[C@H]1c1cccc(Cl)c1F [idasanutlin]
Method in brief: as §1

[15] = compound: COc1cc(Nc2ncc3c(n2)-c2ccc(Cl)cc2C(c2c(F)cccc2OC)=NC3)ccc1C(=O)O [alisertib]
Method in brief: as §1

[16] = compound: COc1cc2nc(-c3cc(F)ccc3O)nc(N[C@@H]3CNC[C@H]3C(C)(C)O)c2cc1OC
Method in brief: as §1

[17] = compound: COc1cc2ncnc(Nc3ccc(F)c(Cl)c3)c2cc1OCCCN1CCOCC1 [gefitinib]
Method in brief: as §1

[18] = compound: COc1cccc2cc(-c3nc([C@H]4CC[C@H](C(=O)O)CC4)n4ncnc(N)c34)[nH]c12
Method in brief: as §1

[19] = compound: CS(=O)(=O)CCNCc1ccc(-c2ccc3ncnc(Nc4ccc(OCc5cccc(F)c5)c(Cl)c4)c3c2)o1 [lapatinib]
Method in brief: as §1

[20] = compound: CS(=O)(=O)N1CCN(Cc2cc3nc(-c4cccc5[nH]ncc45)nc(N4CCOCC4)c3s2)CC1 [pictilisib]
Method in brief: as §1

Sequence of UniProt O95926 (O95926 whole entry, looked up): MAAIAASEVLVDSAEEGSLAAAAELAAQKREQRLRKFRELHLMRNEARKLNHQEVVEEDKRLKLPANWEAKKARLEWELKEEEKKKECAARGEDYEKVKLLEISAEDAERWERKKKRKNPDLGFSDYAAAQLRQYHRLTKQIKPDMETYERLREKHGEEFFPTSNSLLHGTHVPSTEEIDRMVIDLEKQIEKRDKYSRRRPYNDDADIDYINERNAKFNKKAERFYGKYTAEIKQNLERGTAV
Sequence of UniProt Q92536 (Q92536 whole entry, looked up): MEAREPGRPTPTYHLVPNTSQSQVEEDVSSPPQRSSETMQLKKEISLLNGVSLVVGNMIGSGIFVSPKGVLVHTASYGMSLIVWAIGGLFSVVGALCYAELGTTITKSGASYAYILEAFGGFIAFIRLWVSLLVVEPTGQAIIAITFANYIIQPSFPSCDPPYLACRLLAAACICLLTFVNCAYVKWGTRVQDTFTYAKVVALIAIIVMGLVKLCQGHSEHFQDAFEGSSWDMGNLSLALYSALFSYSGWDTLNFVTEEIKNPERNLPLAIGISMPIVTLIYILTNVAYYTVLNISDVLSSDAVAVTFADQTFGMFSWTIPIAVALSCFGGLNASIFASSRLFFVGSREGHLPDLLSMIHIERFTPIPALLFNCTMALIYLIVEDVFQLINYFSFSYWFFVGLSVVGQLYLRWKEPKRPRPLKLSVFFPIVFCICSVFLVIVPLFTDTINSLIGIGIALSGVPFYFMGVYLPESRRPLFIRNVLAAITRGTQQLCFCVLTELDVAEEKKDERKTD
Sequence of UniProt Q9BVV7 (Q9BVV7 whole entry, looked up): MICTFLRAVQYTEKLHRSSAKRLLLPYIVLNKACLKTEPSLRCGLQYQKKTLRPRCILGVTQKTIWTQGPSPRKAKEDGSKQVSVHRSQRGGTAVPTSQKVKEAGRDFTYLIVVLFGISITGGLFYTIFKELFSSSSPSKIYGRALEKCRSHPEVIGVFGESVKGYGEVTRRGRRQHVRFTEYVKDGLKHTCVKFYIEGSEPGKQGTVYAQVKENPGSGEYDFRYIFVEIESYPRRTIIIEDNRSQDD
Sequence of UniProt Q96QD8 (Q96QD8 whole entry, looked up): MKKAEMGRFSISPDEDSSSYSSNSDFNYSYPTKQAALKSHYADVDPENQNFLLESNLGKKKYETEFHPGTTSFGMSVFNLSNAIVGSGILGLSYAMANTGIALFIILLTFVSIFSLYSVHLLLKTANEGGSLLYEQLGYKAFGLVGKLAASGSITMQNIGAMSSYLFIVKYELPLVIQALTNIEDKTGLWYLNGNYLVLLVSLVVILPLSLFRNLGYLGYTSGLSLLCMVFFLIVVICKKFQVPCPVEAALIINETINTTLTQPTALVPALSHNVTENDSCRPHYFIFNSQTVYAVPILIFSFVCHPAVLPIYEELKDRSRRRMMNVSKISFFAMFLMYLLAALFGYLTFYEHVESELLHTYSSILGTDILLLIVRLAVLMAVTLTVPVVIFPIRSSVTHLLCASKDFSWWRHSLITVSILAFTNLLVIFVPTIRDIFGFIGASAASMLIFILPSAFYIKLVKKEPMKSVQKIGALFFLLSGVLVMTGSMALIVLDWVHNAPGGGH
Sequence of UniProt P15907 (P15907 whole entry, looked up): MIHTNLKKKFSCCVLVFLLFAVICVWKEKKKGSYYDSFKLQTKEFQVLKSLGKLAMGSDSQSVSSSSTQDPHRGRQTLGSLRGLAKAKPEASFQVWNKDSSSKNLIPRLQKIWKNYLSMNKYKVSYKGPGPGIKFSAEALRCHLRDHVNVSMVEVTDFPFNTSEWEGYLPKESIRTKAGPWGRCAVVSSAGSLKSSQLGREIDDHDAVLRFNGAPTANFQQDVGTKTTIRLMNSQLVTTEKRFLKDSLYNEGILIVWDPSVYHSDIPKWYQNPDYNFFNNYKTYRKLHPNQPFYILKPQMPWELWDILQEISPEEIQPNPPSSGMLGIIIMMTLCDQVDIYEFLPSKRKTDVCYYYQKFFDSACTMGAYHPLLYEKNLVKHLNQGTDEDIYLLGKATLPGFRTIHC
Sequence of UniProt P56962 (P56962 whole entry, looked up): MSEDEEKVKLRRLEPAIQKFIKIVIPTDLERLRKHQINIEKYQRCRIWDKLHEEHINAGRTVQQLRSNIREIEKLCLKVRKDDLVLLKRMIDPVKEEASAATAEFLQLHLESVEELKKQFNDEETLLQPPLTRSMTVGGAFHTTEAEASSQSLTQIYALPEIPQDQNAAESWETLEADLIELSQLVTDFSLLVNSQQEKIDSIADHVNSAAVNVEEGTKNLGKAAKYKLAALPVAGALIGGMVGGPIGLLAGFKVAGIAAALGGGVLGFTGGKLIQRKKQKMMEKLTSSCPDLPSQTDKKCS
Sequence of UniProt Q969Z0 (Q969Z0 whole entry, looked up): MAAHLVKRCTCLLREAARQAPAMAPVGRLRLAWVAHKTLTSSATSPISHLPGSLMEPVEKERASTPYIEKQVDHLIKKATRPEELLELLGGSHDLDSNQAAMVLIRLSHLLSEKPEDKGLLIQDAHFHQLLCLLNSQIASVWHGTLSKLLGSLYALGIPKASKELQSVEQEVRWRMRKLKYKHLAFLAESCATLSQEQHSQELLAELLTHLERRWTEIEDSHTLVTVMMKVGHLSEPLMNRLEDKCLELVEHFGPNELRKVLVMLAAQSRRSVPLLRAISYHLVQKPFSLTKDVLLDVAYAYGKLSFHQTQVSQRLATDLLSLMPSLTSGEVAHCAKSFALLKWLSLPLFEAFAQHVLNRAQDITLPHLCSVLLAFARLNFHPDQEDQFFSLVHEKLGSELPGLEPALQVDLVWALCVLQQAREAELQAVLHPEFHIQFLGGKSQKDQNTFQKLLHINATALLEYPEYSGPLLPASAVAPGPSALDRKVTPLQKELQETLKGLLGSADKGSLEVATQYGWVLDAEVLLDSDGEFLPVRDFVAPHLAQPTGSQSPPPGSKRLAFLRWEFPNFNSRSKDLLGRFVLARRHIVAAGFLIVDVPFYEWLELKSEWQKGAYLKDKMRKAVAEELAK
Sequence of UniProt P55061 (P55061 whole entry, looked up): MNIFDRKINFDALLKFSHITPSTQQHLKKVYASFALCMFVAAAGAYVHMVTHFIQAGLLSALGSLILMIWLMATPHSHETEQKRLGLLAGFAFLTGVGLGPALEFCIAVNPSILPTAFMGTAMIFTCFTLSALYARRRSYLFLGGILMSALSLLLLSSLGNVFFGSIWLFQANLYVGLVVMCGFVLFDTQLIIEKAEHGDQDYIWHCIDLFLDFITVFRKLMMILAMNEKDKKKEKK
Sequence of UniProt O15400 (O15400 whole entry, looked up): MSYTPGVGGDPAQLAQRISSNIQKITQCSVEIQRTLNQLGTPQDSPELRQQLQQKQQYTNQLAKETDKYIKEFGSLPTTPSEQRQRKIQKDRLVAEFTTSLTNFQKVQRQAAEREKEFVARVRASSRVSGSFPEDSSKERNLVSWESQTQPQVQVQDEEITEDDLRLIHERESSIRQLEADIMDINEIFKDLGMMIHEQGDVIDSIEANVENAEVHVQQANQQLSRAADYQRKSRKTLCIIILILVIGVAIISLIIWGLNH
Sequence of UniProt O60749 (O60749 whole entry, looked up): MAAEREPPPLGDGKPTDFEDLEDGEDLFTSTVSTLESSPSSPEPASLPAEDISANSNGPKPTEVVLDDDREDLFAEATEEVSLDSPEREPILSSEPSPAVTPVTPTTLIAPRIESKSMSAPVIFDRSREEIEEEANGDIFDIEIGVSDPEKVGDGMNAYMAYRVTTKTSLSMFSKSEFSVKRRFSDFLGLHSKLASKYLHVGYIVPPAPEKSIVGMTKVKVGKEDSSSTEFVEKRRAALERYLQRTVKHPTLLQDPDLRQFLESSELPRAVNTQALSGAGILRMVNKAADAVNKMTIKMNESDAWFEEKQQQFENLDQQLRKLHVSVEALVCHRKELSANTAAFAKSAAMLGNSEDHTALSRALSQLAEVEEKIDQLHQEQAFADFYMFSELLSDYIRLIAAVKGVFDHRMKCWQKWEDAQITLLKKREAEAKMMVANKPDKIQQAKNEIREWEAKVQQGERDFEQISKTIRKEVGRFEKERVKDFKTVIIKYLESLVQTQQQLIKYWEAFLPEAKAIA
Sequence of UniProt Q01085 (Q01085 whole entry, looked up): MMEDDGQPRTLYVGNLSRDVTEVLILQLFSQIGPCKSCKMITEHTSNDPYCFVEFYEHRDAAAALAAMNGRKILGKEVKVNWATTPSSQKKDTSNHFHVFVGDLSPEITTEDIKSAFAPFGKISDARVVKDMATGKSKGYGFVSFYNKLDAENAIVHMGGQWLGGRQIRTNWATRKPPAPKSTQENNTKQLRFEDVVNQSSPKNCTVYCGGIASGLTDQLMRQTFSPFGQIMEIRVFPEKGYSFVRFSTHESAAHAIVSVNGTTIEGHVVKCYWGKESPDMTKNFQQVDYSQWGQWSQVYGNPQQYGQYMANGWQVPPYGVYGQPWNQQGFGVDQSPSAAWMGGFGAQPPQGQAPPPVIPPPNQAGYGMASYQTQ
Sequence of UniProt P50225 (P50225 whole entry, looked up): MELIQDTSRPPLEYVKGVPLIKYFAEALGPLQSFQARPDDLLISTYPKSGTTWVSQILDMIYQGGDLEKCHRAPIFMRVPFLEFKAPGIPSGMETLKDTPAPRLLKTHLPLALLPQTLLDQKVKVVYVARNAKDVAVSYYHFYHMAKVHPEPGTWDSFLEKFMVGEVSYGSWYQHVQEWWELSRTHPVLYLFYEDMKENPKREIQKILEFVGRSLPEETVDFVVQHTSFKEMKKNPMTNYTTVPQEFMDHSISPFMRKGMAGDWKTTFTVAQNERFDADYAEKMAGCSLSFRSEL
Sequence of UniProt Q96CW6 (Q96CW6 whole entry, looked up): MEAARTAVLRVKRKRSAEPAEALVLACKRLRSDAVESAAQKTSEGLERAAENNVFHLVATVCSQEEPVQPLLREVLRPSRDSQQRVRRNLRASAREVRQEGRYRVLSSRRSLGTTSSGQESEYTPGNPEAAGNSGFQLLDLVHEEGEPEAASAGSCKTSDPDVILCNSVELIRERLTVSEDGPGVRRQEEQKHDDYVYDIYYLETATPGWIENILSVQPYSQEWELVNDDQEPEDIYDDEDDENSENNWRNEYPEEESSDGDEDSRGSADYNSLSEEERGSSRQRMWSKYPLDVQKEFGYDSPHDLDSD

Target	log2 fold change [1]	log2 fold change [2]	log2 fold change [3]	log2 fold change [4]	log2 fold change [5]	log2 fold change [6]	log2 fold change [7]	log2 fold change [8]	log2 fold change [9]	log2 fold change [10]	log2 fold change [11]	log2 fold change [12]	log2 fold change [13]	log2 fold change [14]	log2 fold change [15]	log2 fold change [16]	log2 fold change [17]	log2 fold change [18]	log2 fold change [19]	log2 fold change [20]
SLC38A2 (UniProt Q96QD8)	-0.007	0.027	0	-0.043	0.004	-0.034	-0.044	-0.188	0.045	-0.024	-0.041	-0.205	0.048	0.011	-0.019	-0.122	-0.099	0.097	-0.055	–
TLK1 (UniProt Q9UKI8)	0.022	-0.011	-0.022	0.036	-0.064	-0.013	-0.029	-0.002	0.022	-0.033	-0.011	-0.021	0.019	-0.009	-0.023	-0.029	0.006	0.064	-0.018	-0.04
STX17 (UniProt P56962)	-0.038	0	-0.217	0.044	0.021	-0.266	0.152	0.127	0.091	-0.001	0.023	0.013	0.046	-0.027	-0.12	-0.081	0.027	-0.001	0.039	0.093
ST6GAL1 (UniProt P15907)	-0.001	0.018	0.006	0.026	0.159	-0.03	0.004	0.05	0.037	-0.08	0.013	0.224 (active)	0.051	0.066	-0.085	0.046	0.095	-0.003	0.116	0.063
STX7 (UniProt O15400)	0.063	0.026	-0.001	-0.036	0.013	-0.033	0.028	-0.014	-0.039	-0.02	0.065	-0.071	0.027	-0.023	-0.048	0.013	-0.01	0.045	-0.002	-0.118
SULT1A1 (UniProt P50225)	0.052	-0.03	-0.061	-0.004	0.105	-0.214	-0.048	0.05	0.084	-0.125	0.161	0.034	0.042	-0.02	0.056	0.046	0.062	-0.03	0.026	0.138
SYF2 (UniProt O95926)	-0.028	-0.041	0.383 (active)	-0.016	-0.086	0.286	0.029	-0.14	-0.062	0.038	-0.236	0.069	-0.174	0.058	-0.07	0.191	-0.109	0.02	-0.025	-0.092
SNX2 (UniProt O60749)	0.006	0.002	-0.089	0.004	-0.114	-0.068	-0.004	0.024	0	-0.029	0.011	-0.156	0.037	0	0.013	-0.101	-0.105	0.029	0.001	-0.104
SLC7A6OS (UniProt Q96CW6)	0.14	0.008	0.024	-0.001	0.031	-0.144	-0.05	-0.078	-0.004	0.06	-0.085	0.006	0.046	-0.034	-0.073	-0.072	0.007	-0.037	0.038	0.019
SMCHD1 (UniProt A6NHR9)	-0.238	-0.084	-0.492	0.002	-0.028	-0.45	0.183	0.075	0.188	-0.088	0.043	0.008	0.123	0.062	-0.005	-0.179	-0.078	-0.096	0.002	0.035
TMBIM6 isoform 2 (UniProt P55061)	0.08	-0.029	-0.027	0.062	-0.004	-0.007	-0.065	-0.006	-0.005	0.039	-0.007	-0.233	-0.099	-0.51 (active)	-0.27	-0.535 (active)	-0.087	-0.165	-0.196	–
SLC7A6 (UniProt Q92536)	0.018	0.022	-0.096	0	-0.16	-0.056	-0.034	0.027	0.002	-0.047	-0.236 (active)	0.009	-0.001	-0.02	-0.069	0.028	0.073	0.048	0.033	0.048
TIAL1 isoform 2 (UniProt Q01085)	0.015	0.025	0.036	-0.052	-0.019	0.077	0.066	-0.042	-0.034	-0.014	0.033	0.037	-0.016	0.026	-0.064	0.076	-0.007	0.02	0.029	0.01
SOAT1 (UniProt P35610)	0.026	-0.06	-0.02	-0.057	0.186	-0.053	-0.064	0.014	0.122	0.111	0	-0.1	0.363 (active)	-0.184	-0.02	-0.118	0.137	0.045	0.068	0.067
TBRG4 (UniProt Q969Z0)	-0.093	-0.431	-0.345	0.044	-0.177	-0.25	0.008	-0.144	0.071	-0.062	0.062	-0.551	-0.007	-0.021	0.032	-0.274	-0.121	0.073	-0.051	-0.036
TIMM21 (UniProt Q9BVV7)	0	-0.001	-0.05	-0.048	-0.025	-0.007	-0.04	-0.016	0.063	0.051	-0.038	-0.171	0.03	-0.078	0.054	-0.205	-0.006	0.01	-0.008	0.055
